From PubChem BioAssay (NCATS)
“And” between values parts separate entries of the source, which are not always exact repeats. Equal values may be shown once. Results filed as inconclusive are left out. The source made the active and inactive calls. The call rests on the fitted dose curve; in most records, active means well fitted inhibition curve with a large enough effect; inconclusive means small, poorly fitted or top-dose-only effect; inactive means flat fitted curve, though single readings scatter.

Columns and labels:
CRL-7250 = normal cell line; assay: Cytotoxic Profiling of Annotated Libraries Using Quantitative High-Throughput Screening (AID 1296008); conditions: Five cell lines viability, CellTiter-Glo ATP luminescence, 48-72 h; max response: hits give low values; further: potency means the concentration at half of the fitted maximal effect; on max response: on the % scale 0 is the no-effect control and ±100 the full control effect
How it was run: (§1)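 Cytotoxicity was measured as CellTiter-Glo ATP luminescence, read after 10 min at room temperature. Compound treatment of the cells lasted 48 or 72 hr at 37 degrees Celsius in a qHTS format.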

HEK293 = assay: as above; conditions: Five cell lines viability, CellTiter-Glo ATP luminescence, 48-72 h; max response: hits give low values
How it was run: as §1

HaCat [1] = assay: as above; conditions: Five cell lines viability, CellTiter-Glo ATP luminescence, 48-72 h; max response: hits give low values
How it was run: as §1

KB-3-1 = assay: as above; conditions: Five cell lines viability, CellTiter-Glo ATP luminescence, 48-72 h; max response: hits give low values
How it was run: as §1

NIH3T3 = assay: as above; conditions: Five cell lines viability, CellTiter-Glo ATP luminescence, 48-72 h; max response: hits give low values
How it was run: as §1

MCC-26 = assay: qHTS assay to identify novel small-molecules to repurpose for Merkel cell carcinoma treatment (AID 1296009); conditions: MCC and control cell lines, CellTiter-Glo viability, 72 h; series mostly up to 46 µM; further: potency means the concentration at half of the fitted maximal effect
How it was run: (§2)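 Cell viability measured by CellTiter-Glo following 72 hr compound treatment at 37 degree celsius, with NPC and MIPE libraries tested in 8- and 11-point concentration series.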

MKL-2 = assay: as above; conditions: MCC and control cell lines, CellTiter-Glo viability, 72 h; series mostly up to 46 µM
How it was run: as §2

MCC-13 = assay: as above; conditions: MCC and control cell lines, CellTiter-Glo viability, 72 h; series mostly up to 46 µM
How it was run: as §2

MKL-1 = assay: as above; conditions: MCC and control cell lines, CellTiter-Glo viability, 72 h; series mostly up to 46 µM
How it was run: as §2

PAD = assay: qHTS profiling for inhibitors of Plasmodium falciparum proliferation (AID 504749);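 further: 0% = DMSO vehicle and full inhibition = artemisinin control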; conditions: P. falciparum in erythrocytes, SYBR Green DNA, 72 h; series mostly up to 28.7 µM
How it was run: (§3)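 In a 72 h erythrocytic culture (37 C, humidified, 5% CO2) at 2.5% hematocrit and 0.3% starting parasitemia, compounds were tested; SYBR Green I in detergent lysis buffer stained parasite DNA overnight.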

PC15 = assay: as above; conditions: P. falciparum in erythrocytes, SYBR Green DNA, 72 h; series mostly up to 28.7 µM
How it was run: as §3

PC26 = assay: as above; conditions: P. falciparum in erythrocytes, SYBR Green DNA, 72 h; series mostly up to 28.7 µM
How it was run: as §3

PC49 = assay: as above; conditions: P. falciparum in erythrocytes, SYBR Green DNA, 72 h; series mostly up to 28.7 µM
How it was run: as §3

SC27B = assay: as above; conditions: P. falciparum in erythrocytes, SYBR Green DNA, 72 h; series mostly up to 28.7 µM
How it was run: as §3

TAB109 = assay: as above; conditions: P. falciparum in erythrocytes, SYBR Green DNA, 72 h; series mostly up to 28.7 µM
How it was run: as §3

TAB113 = assay: as above; conditions: P. falciparum in erythrocytes, SYBR Green DNA, 72 h; series mostly up to 28.7 µM
How it was run: as §3

W2 = assay: as above; conditions: P. falciparum in erythrocytes, SYBR Green DNA, 72 h; series mostly up to 28.7 µM
How it was run: as §3

HACAT [2] = assay: qHTS assay to identify novel small-molecules to repurpose for Merkel cell carcinoma treatment (AID 1296009); conditions: MCC and control cell lines, CellTiter-Glo viability, 72 h; at 44.8 µM (top of the series) unless noted; further: potency means the concentration at half of the fitted maximal effect
How it was run: as §2

HEK293T = assay: as above; conditions: MCC and control cell lines, CellTiter-Glo viability, 72 h; at 44.8 µM (top of the series)
How it was run: as §2
Further: nearly all actives have a fitted effect of over 60% in size.

CCn1c(-c2nonc2N)nc2cnc(Oc3cccc(NC(=O)c4ccc(OCCN5CCOCC5)cc4)c3)cc21
inactive: max response (HaCat [1]) -18.5% | Potency (MCC-26) | Potency (MKL-2)
active: Potency (CRL-7250) 20.9 µM | Potency (HEK293) 11.8 µM | Potency (KB-3-1) 5.9 µM | Potency (NIH3T3) 14.8 µM

CC1(C)SCCN(S(=O)(=O)c2ccc(OCC#CCO)cc2)[C@@H]1C(=O)NO
inactive: max response (CRL-7250) -4.21% | max response (HEK293) -25.6% | outcome (KB-3-1) | max response (NIH3T3) -11.8% | Potency (MCC-13) | Potency (MKL-2)

CCCn1c(=O)c2[nH]c(C34CC5CC3C[C@@H](C5)C4)nc2n(CCC)c1=O
inactive: outcome (CRL-7250) | max response (HEK293) -11% | max response (KB-3-1) 5.05% | max response (NIH3T3) -0.656% | Potency (MCC-13) | Potency (MCC-26) | Potency (MKL-1) | Potency (MKL-2)

NS(=O)(=O)c1cc2c(cc1Cl)NC=NS2(=O)=O
inactive: Potency (PAD) | Potency (PC15) | Potency (PC26) | Potency (PC49) | Potency (SC27B) | Potency (TAB109) | Potency (TAB113) | Potency (W2) | max response (CRL-7250) -0.778% and -4.67% | max response (HEK293) -4.01% and 0.386% | max response (KB-3-1) -5.96% | outcome (KB-3-1) | max response (NIH3T3) 3.94% | outcome (NIH3T3) | outcome (HACAT [2]) | Potency (MCC-13) | Potency (MCC-26) | Potency (MKL-1) | Potency (MKL-2)

OCCn1cc(-c2cnc3nnn(Cc4ccc5ncccc5c4)c3n2)cn1
inactive: max response (CRL-7250) -20.1% | max response (HEK293) -13.9% | max response (HaCat [1]) -20.1% | max response (KB-3-1) 1.4% and -22% | max response (NIH3T3) -29.5% | Potency (MCC-13) | Potency (MCC-26) | Potency (MKL-1) | Potency (MKL-2)

CN[C@@H](C)C(=O)N[C@H]1CCCC[C@H]2CC[C@@H](C(=O)N[C@@H](c3ccccc3)c3cn(CCCCc4ccc(CCCCn5cc([C@@H](NC(=O)[C@@H]6CC[C@@H]7CCCC[C@H](NC(=O)[C@H](C)NC)C(=O)N76)c6ccccc6)nn5)cc4)nn3)N2C1=O
inactive: max response (CRL-7250) -4.97% | outcome (HEK293) | outcome (HaCat [1]) | outcome (NIH3T3) | outcome (HACAT [2]) | outcome (HEK293T) | Potency (MCC-13) | Potency (MCC-26)
active: Potency (MKL-1) 23.5 µM | Potency (MKL-2) 9.35 µM

O=C(Nc1nc2ccccc2n1CCN1CCOCC1)c1cccc([N+](=O)[O-])c1
inactive: outcome (CRL-7250) | outcome (HEK293) | max response (KB-3-1) 4.26% | outcome (NIH3T3) | outcome (HACAT [2]) | outcome (HEK293T) | Potency (MCC-13) | Potency (MCC-26)

COc1ccc(-c2ccc3c(N4CCOCC4)nc(N4C[C@@H](C)O[C@@H](C)C4)nc3n2)cc1CO
inactive: Potency (MKL-1)
active: Potency (CRL-7250) 0.296 µM | Potency (HEK293) 0.662 µM | Potency (KB-3-1) 1.66 µM | Potency (NIH3T3) 3.72 µM

COc1ccccc1-c1cccc(-c2c(O)c3cc(C#N)c(Cl)cc3[nH]c2=O)c1
inactive: max response (KB-3-1) -25.1% | Potency (MCC-13) | Potency (MCC-26) | Potency (MKL-1) | Potency (MKL-2)
active: Potency (CRL-7250) 8.55 µM | Potency (HEK293) 3.4 µM | Potency (HaCat [1]) 19.1 µM | Potency (NIH3T3) 21.5 µM

CC1(C)Cc2c(-c3ccccc3)c(-c3ccc(Cl)cc3)c(CC(=O)O)n2C1
inactive: max response (CRL-7250) 2.44% | max response (KB-3-1) -7.08% | max response (NIH3T3) -5.92% | Potency (MCC-13) | Potency (MCC-26) | Potency (MKL-1) | Potency (MKL-2)
active: Potency (HEK293) 14.6 µM

CCN(CC)CCCC(C)Nc1nc(C)cc(Nc2ccc3nc(C)cc(N)c3c2)n1 (stereo not drawn)
inactive: max response (CRL-7250) -4.56% | max response (HEK293) -11.7% | outcome (KB-3-1) | outcome (NIH3T3) | outcome (HACAT [2]) | Potency (MCC-13) | Potency (MCC-26) | Potency (MKL-1) | Potency (MKL-2)

Nc1nc2[nH]cc(CCc3ccc(C(=O)N[C@@H](CCC(=O)O)C(=O)O)cc3)c2c(=O)[nH]1
active: Potency (HEK293) 1.48 µM | Potency (NIH3T3) 1.18 µM
inactive: max response (CRL-7250) -1.95% | max response (KB-3-1) -20.9% and 0.617% | Potency (MCC-13) | Potency (MKL-1) | Potency (MKL-2)

CNCc1ccc(-c2[nH]c3cc(F)cc4c3c2CCNC4=O)cc1
active: Potency (HEK293) 11.6 µM
inactive: outcome (CRL-7250) | max response (KB-3-1) 9.78% | max response (NIH3T3) -1.23% and -23.6% | outcome (HACAT [2]) | Potency (MCC-13) | Potency (MCC-26) | Potency (MKL-1)

O=C(O)[C@@H](c1ccc(OCc2ccc3ccccc3n2)cc1)C1CCCC1
inactive: max response (CRL-7250) -8.88% | max response (HEK293) -13% | max response (HaCat [1]) -16.3% | max response (KB-3-1) -4.52% | max response (NIH3T3) -0.267% | Potency (MCC-13) | Potency (MCC-26) | Potency (MKL-1) | Potency (MKL-2)

CCCS(=O)(=O)Nc1ccc(F)c(C(=O)c2c[nH]c3ncc(Cl)cc23)c1F
inactive: max response (CRL-7250) -1.21% | max response (HaCat [1]) -1.82% | max response (KB-3-1) -9.42% and -0.0181% | max response (NIH3T3) -18.6% | Potency (MCC-13) | Potency (MKL-1) | Potency (MKL-2)
active: Potency (HEK293) 14.8 µM

COc1ccc(CC2=NN3C([C@@H](CCc4ccccc4)[C@@H](C)O)=NC(C)C3C(=O)N2)cc1OC (stereo partly drawn)
inactive: max response (CRL-7250) -0.833% | max response (HEK293) -3.77% | max response (HaCat [1]) -7.5% | max response (KB-3-1) 9.1% | max response (NIH3T3) 0.654% | Potency (MCC-13) | Potency (MCC-26) | Potency (MKL-1) | Potency (MKL-2)

Cn1cc(-c2ccc3nnc(C(F)(F)c4ccc5ncccc5c4)n3n2)cn1
inactive: max response (CRL-7250) -14.4% | max response (HEK293) -1.08% | max response (HaCat [1]) -1.46% | max response (KB-3-1) 5.05% and 7.07% | max response (NIH3T3) -35.7% | Potency (MCC-13) | Potency (MCC-26) | Potency (MKL-1) | Potency (MKL-2)
